PubChem BioAssay (NCATS)
Several values for one entry are separate records, joined by “and”; a condition that tells them apart may be missing. Identical values can stand only once. Values without a mark were called inactive. Inconclusive results are not listed. Where a call stands in place of a potency, no number is given. Activity calls are given as the source filed them. Unless noted, the call rests on the fitted dose curve; in most records, active means well fitted curve in the direction sought with a large enough effect; inconclusive means small, poorly fitted or top-dose-only effect, or another doubt; inactive means no such curve, though single readings can be large; an effect the other way counts as inactive or inconclusive.

What was measured:
[1] = target: ATP-dependent 6-phosphofructokinase (Trypanosoma brucei brucei) (UniProt O15648); assay: qHTS Assay to Find Inhibitors of T. brucei phosphofructokinase: hit validation (AID 492961);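 further: luminescence reports ADP formed as PFK phosphorylates fructose-6-phosphate with ATP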; conditions: T. brucei PFK, ADP-Glo luminescence; series mostly up to 51.4 µM
ATP-dependent 6-phosphofructokinase (Trypanosoma brucei brucei), sequence (O15648 whole entry, looked up): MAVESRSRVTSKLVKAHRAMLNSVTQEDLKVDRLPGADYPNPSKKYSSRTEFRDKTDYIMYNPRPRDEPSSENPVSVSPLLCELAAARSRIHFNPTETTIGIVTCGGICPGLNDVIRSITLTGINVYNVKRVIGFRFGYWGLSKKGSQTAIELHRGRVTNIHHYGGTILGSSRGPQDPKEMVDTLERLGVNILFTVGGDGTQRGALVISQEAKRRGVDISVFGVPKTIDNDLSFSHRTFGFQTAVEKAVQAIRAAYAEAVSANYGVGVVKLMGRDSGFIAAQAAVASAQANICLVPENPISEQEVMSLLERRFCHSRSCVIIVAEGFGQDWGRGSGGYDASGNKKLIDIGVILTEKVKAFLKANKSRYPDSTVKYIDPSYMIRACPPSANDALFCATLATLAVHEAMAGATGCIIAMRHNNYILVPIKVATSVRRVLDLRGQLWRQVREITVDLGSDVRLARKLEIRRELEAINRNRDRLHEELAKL
Procedure, shortened: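 PFK 1.25 nM, F6P 0.5 mM, ATP 0.1 mM, MgCl2 5 mM, 0.1 M TEA pH 8.0, Tween20 0.01%, BSA 0.1%; 45 min RT. ADP-Glo two-step detection, luminescence. qHTS titration; curve fitting with curve-class categorization.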

[2] = qHTS profiling for inhibitors of Plasmodium falciparum proliferation (AID 504749); further: nearly all actives have a fitted effect of over 60% in size; conditions: P. falciparum in erythrocytes, SYBR Green DNA, 72 h, at 28.7 µM (top of the series)
Procedure, shortened: (§1)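 Parasite proliferation within erythrocytes, 72 h exposure. Endpoint: SYBR Green I fluorescence after overnight lysis at room temperature. Controls: 0.29 uM artemisinin, DMSO.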

CP192 = assay: as above; conditions: P. falciparum in erythrocytes, SYBR Green DNA, 72 h; series mostly up to 28.7 µM
Procedure, shortened: as §1

CP194 = assay: as above; conditions: P. falciparum in erythrocytes, SYBR Green DNA, 72 h; series mostly up to 28.7 µM
Procedure, shortened: as §1

CP291 = assay: as above; conditions: P. falciparum in erythrocytes, SYBR Green DNA, 72 h; series mostly up to 28.7 µM
Procedure, shortened: as §1

W2 = assay: as above; conditions: P. falciparum in erythrocytes, SYBR Green DNA, 72 h; series mostly up to 28.7 µM
Procedure, shortened: as §1

[3] = target: Cytochrome P450 2C9 (Homo sapiens) (UniProt P11712); assay: qHTS Assay for Inhibitors and Substrates of Cytochrome P450 2C9 (AID 883); conditions: recombinant CYP2C9, luciferin-H luminescence, 60 min; series mostly up to 57.1 µM; further: nearly all actives have a fitted effect of over 60% in size; further: potency means the concentration at half of the fitted maximal effect
Cytochrome P450 2C9 (Homo sapiens), sequence (P11712 whole entry, looked up): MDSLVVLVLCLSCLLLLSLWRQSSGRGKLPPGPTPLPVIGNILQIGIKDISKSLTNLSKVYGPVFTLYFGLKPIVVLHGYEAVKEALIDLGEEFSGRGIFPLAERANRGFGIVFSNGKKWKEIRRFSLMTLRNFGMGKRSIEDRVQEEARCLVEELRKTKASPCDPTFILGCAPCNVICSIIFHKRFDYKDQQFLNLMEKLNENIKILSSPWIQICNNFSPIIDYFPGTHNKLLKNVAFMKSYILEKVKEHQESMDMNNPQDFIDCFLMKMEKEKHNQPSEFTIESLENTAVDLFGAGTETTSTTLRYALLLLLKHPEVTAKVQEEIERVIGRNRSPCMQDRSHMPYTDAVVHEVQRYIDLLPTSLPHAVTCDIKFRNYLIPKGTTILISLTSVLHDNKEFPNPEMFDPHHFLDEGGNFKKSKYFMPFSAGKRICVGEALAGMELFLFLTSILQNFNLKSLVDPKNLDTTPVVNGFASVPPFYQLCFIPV
Procedure, shortened: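 Human CYP2C9 (10nM) hydroxylated Luciferin-H (100uM, at its KM) to luciferin in 25mM KPO4. Compound was preincubated 10 min at 37C, then NADPH regeneration started a 60 min reaction at 37C. Luminescence was read after detection reagent, normalized to 57uM sulphaphenazole.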

[4] = Cell Viability - HepG2 (AID 433; calls by dose curve;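 further: potency means the concentration at half of the fitted maximal effect; potency for ATP loss meaning cytotoxicity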); conditions: qHTS
Procedure, shortened: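 Cytotoxicity is scored as loss of intracellular ATP in HepG2 cells exposed to compounds for 40 h. Concentration-response curves, normalized to DMSO and 100 uM tamoxifen, give AC50 values.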

[5] = Cellular Toxicity (caspase-3) HepG2 (AID 654); conditions: HepG2 caspase-3 activation, luminescence, 0% = DMSO only, 100% = tamoxifen; series mostly up to 92.2 µM;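 further: cells exposed to compound for 16 hours before reading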
Procedure, shortened: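 Cells plated 5 hr at 37 °C, compound added, incubated 16 hr at 37 °C. Caspase-Glo 3/7 reagent followed, 20 min at room temperature, then luminescence read. Activation scored as signal increase; AC50 from Hill fit.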

[6] = Cellular Toxicity (caspase-3) SK-N-SH (AID 661); conditions: SK-N-SH caspase-3 activation, qHTS, DMSO as zero, staurosporine as full; series mostly up to 91.7 µM;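 further: cells exposed to compound for 16 hours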
Procedure, shortened: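 Human neuroblastoma SK-N-SH, 1500 cells/well, 5 hr pre-incubation, then compound 16 hr, 37 °C. Caspase-Glo 3/7 reagent, 1 hr RT, luminescence. Norm. to DMSO/10 uM staurosporine; Hill-fit AC50.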

[7] = qHTS Assay for Identification of Small Molecule Agonists for Hypoxia Response Element Signaling Pathway (AID 914; active means well fitted activation curve with a large enough effect in the signal ratio, with a control signal flat, not every such curve was filed as active; the % refers to the signal ratio); conditions: ME-180 (cervical carcinoma) HRE-bla reporter, beta-lactamase ratio, CoCl2, 17 h; activation: hits give high values
Procedure, shortened: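 Positive modulation of EC50 CoCl2-induced hypoxia response element signaling is measured in ME-180 cells with a beta-lactamase reporter. Compounds are titrated, incubation runs 17 hours, and %Activity derives from the blue/green ratio.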

[8] = target: Glucocorticoid receptor (Homo sapiens) (UniProt P04150); assay: qHTS assay for small molecule agonists of glucocorticoid receptor signaling (AID 588532; active means well fitted curve in the direction sought with a large enough effect in the signal ratio, with a control signal flat; the % refers to the signal ratio); conditions: HeLa MMTV-bla, beta-lactamase ratio, agonist, 18 h; hits give high values; percent of dexamethasone control, DMSO zero
Glucocorticoid receptor (Homo sapiens), sequence (P04150 whole entry, looked up): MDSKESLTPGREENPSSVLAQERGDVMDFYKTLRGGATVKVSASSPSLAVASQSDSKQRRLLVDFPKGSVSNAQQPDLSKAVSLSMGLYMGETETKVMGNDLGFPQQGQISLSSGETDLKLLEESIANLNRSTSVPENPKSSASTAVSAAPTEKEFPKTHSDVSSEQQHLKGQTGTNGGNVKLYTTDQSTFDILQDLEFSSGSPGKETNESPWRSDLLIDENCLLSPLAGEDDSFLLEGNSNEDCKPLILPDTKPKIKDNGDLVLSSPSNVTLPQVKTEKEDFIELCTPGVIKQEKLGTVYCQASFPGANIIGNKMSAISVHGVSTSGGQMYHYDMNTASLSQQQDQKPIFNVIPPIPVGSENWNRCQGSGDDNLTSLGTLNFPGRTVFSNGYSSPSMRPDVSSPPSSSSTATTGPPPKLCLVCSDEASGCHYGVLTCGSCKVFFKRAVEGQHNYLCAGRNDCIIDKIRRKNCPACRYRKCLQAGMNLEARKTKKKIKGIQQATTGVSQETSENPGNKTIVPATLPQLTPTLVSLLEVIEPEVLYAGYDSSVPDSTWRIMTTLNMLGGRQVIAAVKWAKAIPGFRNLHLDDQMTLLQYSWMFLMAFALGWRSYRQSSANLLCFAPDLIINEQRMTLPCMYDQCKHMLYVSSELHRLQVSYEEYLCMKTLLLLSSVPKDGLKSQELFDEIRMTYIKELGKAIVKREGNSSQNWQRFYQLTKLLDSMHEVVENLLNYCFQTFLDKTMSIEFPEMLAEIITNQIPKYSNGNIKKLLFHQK
Procedure, shortened: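 MMTV-bla HeLa, beta-lactamase reporter; medium with 1% charcoal/dextran-stripped FBS; cpds up to 92 uM, 18 h, 37 C; CCF4 readout 460/530 nm; Hill fit → EC50, efficacy vs 0.1 uM dexamethasone = 100%.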

[9] = Cell Viability - LYMP2-004 (AID 966); conditions: LYMP2-004 lymphoblastoid cell viability, qHTS; series mostly up to 92.2 µM;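 further: cells exposed to compound for 24 h; nearly all actives have a fitted effect of over 65% in size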
Procedure, shortened: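 Cells seeded 2500/well, rested 5 hr at 37 C, dosed across a concentration series, incubated 24 hr at 37 C, then CellTiter-Glo added for 30 min at room temperature and luminescence read. Hill fitting gave AC50.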

[10] = Cell Viability - NIH 3T3 (AID 541); conditions: NIH 3T3 cell viability, qHTS; activity change, negative = cytotoxicity: at 92.2 µM (top of the series); further: nearly all actives have a fitted effect of over 25% in size
Procedure, shortened: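 Luminescent ATP signal (CellTiter-Glo) served as the viability read-out after NIH 3T3 cells were exposed to compounds over a concentration range for 40 hr at 37 °C. Hill-equation modelling of concentration-response data gave AC50.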

[11] = target: Retinoic acid receptor RXR-alpha (Homo sapiens) (UniProt P19793); assay: qHTS assay for small molecule antagonists of retinoid X receptor alpha signaling (AID 588546; active means well fitted inhibition curve with a large enough effect in the signal ratio, with a control signal flat, not every such curve was filed as active; the % refers to the signal ratio;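 further: cells stimulated with 9-cis-retinoic acid as agonist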); conditions: HEK293T RXRa-UAS-bla, beta-lactamase ratio, antagonist mode
Retinoic acid receptor RXR-alpha (Homo sapiens), sequence (P19793 whole entry, looked up): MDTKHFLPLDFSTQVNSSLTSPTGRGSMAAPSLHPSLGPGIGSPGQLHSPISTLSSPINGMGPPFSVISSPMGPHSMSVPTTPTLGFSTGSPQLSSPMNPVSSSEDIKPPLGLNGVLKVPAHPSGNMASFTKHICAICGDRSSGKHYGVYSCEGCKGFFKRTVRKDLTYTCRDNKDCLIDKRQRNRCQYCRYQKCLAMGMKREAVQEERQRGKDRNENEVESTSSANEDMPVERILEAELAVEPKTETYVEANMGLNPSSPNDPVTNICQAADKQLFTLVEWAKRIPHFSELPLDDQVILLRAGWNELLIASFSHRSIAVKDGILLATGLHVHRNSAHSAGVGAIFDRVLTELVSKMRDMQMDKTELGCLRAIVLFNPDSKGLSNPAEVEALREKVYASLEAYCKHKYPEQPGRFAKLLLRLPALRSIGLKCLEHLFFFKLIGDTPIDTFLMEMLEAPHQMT
Procedure, shortened: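 Beta-lactamase reporter inhibition, read as CCF4 fluorescence ratio (ex 405, em 460/530 nm) after 2 h at RT. HEK293T UAS-bla cells, 2500/well, were stimulated with 9-cis-RA at 500 or 100 nM final alongside test compound for 18 h at 37 C.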

[12] = qHTS assay for small molecule disruptors of the mitochondrial membrane potential - 5 hr assay (AID 651755; calls by dose curve; further: nearly all actives have a fitted effect of over 40% in size); conditions: JC-1-type ratio dye; series mostly up to 92.2 µM
Procedure, shortened: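 HepG2 cells, attached overnight at 37C, were exposed to compound or DMSO for 5 hr at 37C, 5% CO2. Mito-MPS dye was then added for 30 min, and fluorescence read at 490/535 nm (monomers) and 540/590 nm (aggregates).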

[13] = Cell Viability - LYMP2-003 (AID 965); conditions: LYMP2-003 lymphoblastoid cell viability; series mostly up to 92.2 µM;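 further: cells exposed to compounds for 24 h before reading; nearly all actives have a fitted effect of over 50% in size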
Procedure, shortened: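 Acute cytotoxicity is scored as a concentration-dependent drop in intracellular ATP, measured by luciferase luminescence in human lymphoblastoid cells treated for 24 hours at 37 C. AC50 values derive from Hill-equation modelling.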

[14] = target: Voltage-gated inwardly rectifying potassium channel KCNH2 (Homo sapiens) (UniProt Q12809); assay: qHTS Assay for Small Molecule Inhibitors of the Human hERG Channel Activity (AID 588834); conditions: U2OS BacMam hERG, FluxOR thallium flux fluorescence; series mostly up to 92.2 µM;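 further: top concentration of the series differs between compounds; lower thallium flux fluorescence means stronger hERG block; nearly all actives have a fitted effect of over 50% in size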
Voltage-gated inwardly rectifying potassium channel KCNH2 (Homo sapiens), sequence (Q12809 whole entry, looked up): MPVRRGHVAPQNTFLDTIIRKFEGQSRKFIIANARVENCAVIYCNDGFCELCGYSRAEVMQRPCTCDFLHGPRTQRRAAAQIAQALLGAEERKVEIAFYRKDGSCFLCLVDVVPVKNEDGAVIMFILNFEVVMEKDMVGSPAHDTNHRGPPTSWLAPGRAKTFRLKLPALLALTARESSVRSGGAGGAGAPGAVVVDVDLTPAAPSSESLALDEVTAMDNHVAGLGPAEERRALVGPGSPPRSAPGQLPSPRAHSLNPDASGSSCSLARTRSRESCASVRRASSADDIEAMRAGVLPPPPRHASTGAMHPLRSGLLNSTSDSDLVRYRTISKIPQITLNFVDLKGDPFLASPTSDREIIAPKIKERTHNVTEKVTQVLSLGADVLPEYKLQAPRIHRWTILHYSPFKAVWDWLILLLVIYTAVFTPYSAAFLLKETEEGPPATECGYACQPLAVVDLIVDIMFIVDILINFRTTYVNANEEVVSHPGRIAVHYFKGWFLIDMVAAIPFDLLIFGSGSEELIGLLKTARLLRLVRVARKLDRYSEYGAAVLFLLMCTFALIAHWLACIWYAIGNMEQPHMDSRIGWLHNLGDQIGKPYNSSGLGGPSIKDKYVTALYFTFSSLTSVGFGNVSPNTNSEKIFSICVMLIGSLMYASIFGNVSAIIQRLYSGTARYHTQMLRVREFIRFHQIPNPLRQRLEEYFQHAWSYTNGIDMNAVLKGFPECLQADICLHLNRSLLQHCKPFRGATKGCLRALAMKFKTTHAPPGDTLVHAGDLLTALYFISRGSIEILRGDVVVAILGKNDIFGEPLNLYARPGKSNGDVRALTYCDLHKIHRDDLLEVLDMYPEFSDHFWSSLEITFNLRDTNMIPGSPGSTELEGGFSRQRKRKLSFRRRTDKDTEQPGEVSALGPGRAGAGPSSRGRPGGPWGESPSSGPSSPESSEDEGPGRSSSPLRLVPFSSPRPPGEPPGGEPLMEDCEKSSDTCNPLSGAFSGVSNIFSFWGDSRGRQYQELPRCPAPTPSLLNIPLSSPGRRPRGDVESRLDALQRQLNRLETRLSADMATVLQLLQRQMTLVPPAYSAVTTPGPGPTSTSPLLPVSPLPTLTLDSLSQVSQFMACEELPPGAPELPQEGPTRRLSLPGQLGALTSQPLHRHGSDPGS
Procedure, shortened: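 Measured: FluxOR fluorescence after thallium stimulation in U2OS cells transduced with hERG by baculovirus. Compounds pre-incubated around 10 min; medium Opti-MEM with 2% FCS. AC50 from Hill equation.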

[15] = qHTS assay to identify small molecules that stimulate interleukin-8 (IL-8) secretion (AID 651758; active means well fitted activation curve with a large enough effect in the signal ratio; the % refers to the signal ratio; further: potency means the concentration at half of the fitted maximal effect); conditions: HTRF ratio (665/615); series mostly up to 92.2 µM
Procedure, shortened: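 THP-1, 2000 cells/well; cpd 16 h, 37 C; add cryptate + XL665 anti-IL-8 Abs; RT 1-3 h; TR-FRET read.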

[16] = Cell Viability - Renal Proximal Tubule (AID 545); conditions: renal proximal tubule cells viability, primary cells of rat origin; at 91.7 µM (top of the series); further: nearly all actives have a fitted effect of over 40% in size
Procedure, shortened: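 Cytotoxicity is scored as a concentration-dependent drop in cellular ATP in primary rat renal proximal tubule cells exposed for 40 hr. AC50 derives from Hill modelling.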

For `CC(=O)OC1CC2CCC1(C)C2(C)C` (stereo unspecified), the outcome [1] was “inactive”, the activity, negative = inhibition ([2]; parasite line A) was 6.76% and the activity, negative = inhibition ([2]; parasite line B) was 13.6%. For the same compound, the Potency (CP192) was “inactive”, the Potency (CP194) was “inactive” and the Potency (CP291) was “inactive”. The Potency (W2) was “inactive”.

For `COCCn1c(=O)c(-c2cccs2)nc2cnc(N3CCNCC3)nc21`, the Potency [3] was 2 µM (active).

In the case of `O=C(O)c1ccccc1`, the Potency [4] is reported as over 92 µM, the outcome [5] is reported as “inactive” and the outcome [6] is reported as “inactive”.

For `COc1cccc(Nc2ncc3ncc(=O)n(Cc4ccc(F)cc4)c3n2)c1`, the activation [7] was -20.2%.

In the case of `COc1ccc2[nH]cc(CCNc3ncnc4ccc(-c5cccc(C#N)c5)cc34)c2c1`, the Potency [3] is reported as 0.0631 µM (active).

In the case of `CCCCCCCCCCCCCC(=O)O`, the outcome [5] is reported as “inactive” and the activation [8] is reported as -3.49% and -3.58%.

For `COc1cc(/C=C/c2ccccc2)oc(=O)c1`, the Potency [9] was “inactive” and the activation [8] was 1.13%.

With `C=C(C)C1CC=C(C)C(O)C1` (stereo unspecified) the Potency [4] was over 92 µM, the Potency [10] was “inactive” and the outcome [6] was “inactive”. For the same compound, the activation [8] was 0.682%, the max response [11] was 5.08% and the Potency [12] was “inactive”.

With `C=CC(=C)CCC=C(C)C` the Potency [4] was over 92 µM, the Potency [10] was “inactive” and the outcome [5] was “inactive”. For the same compound, the Potency [13] was “inactive”, the Potency [9] was “inactive” and the Potency [14] was “inactive”. For the same compound, the Potency [15] was “inactive”.

`CC1=C2[C@H](/C=C(\C)C(=O)O)CC[C@@H](C)[C@H]2CC1` showed an activity change, negative = cytotoxicity [16] of -15.1%.

With `COc1ccc(/C=C/c2cc(OC)cc(=O)o2)cc1` the activity change, negative = cytotoxicity [16] was -20.5%, the outcome [5] was “inactive” and the max response [11] was -3.53%. The Potency [12] was “inactive” and the Potency [15] was 66.8 µM (active).

In the case of `COc1ccccc1CNc1nc(-c2ccc(C(=O)N(C)C)cc2)nc2ccccc12`, the activation [7] is reported as 25.3%.

With `CCCCCCCCCCCC(=O)O` the Potency [10] was “inactive”, the activity change, negative = cytotoxicity [16] was -7.81% and -14% and the outcome [6] was “inactive”. The Potency [14] was “inactive”.

For `O=c1cc(-c2ccc(O)c(O)c2)oc2cc(O[C@@H]3O[C@@H](CO)[C@@H](O)[C@@H](O)[C@H]3O)cc(O)c12`, the Potency [3] was “inactive”.

In the case of `CN(C)C(=O)c1ccc(-c2ccc3ncnc(Nc4ccc(F)cc4)c3c2)cc1`, the activation [7] is reported as 7.84%.

In the case of `CN(C)c1nc(-c2cccc(NS(C)(=O)=O)c2)nc2ccccc12`, the activation [7] is reported as 22.5%.

For `C=CCc1ccc(OC)c(OC)c1`, the Potency [4] was over 92 µM, the Potency [10] was “inactive” and the outcome [6] was “inactive”. The Potency [13] was “inactive”, the activation [8] was -12.3% and the Potency [14] was “inactive”. For the same compound, the Potency [15] was “inactive”.
